Experiment [1] has as its target human Phosphodiesterase 10 (PDE10), PDE10A (gene 10846) (UniProt Q9Y233). The experiment in a line: NVS_ENZ_hPDE10: NovaScreen (NVS) Enzymatic Assay for human Phosphodiesterase 10 (PDE10) (AID 2283195; active = hit-call score of the fitted dose curve at least 0.9, where 1 is the maximum). The gist of the method: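 Fluorescence/mobility-shift readout of PDE10A enzyme activity, taken 1 h post-dosing. Primary screen in duplicate at 25 uM; actives (e.g. ≥30% inhibition) retested as singleton concentration-response, top concentration 50 uM.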

Experiment [2] in a line: BSK_BT_Bcell_Proliferation: Viability Assessment in the BioMAP Diversity Plus: BT Assay for B cell Proliferation (AID 2284227). As to conditions: primary human B cells with PBMC. The essentials:
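Human B cell/PBMC co-culture; test chemical added; 72 h; TCA fix (10%), 0.1% SRB stain, A560 for total protein as a proliferation read-out; positive-direction fit vs DMSO baseline.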

Read-out in experiment [3]: Interleukin 6 (IL6), IL6 (gene 3569)
The experiment in a line: BSK_BT_xIL6: BioMAP Diversity Plus: BT Assay for Interleukin 6 (IL6) Biomarker Activity (AID 2284228). As to conditions: primary human B cells with PBMC. The gist of the method:
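Human B cell/PBMC co-culture; secreted IL-6 quantified by Luminex xMAP 24 h after chemical dosing, fitted relative to DMSO. Parallel PBMC viability by Alamar Blue after 1 h pretreatment, 20 ng/mL SEB and TSST-1, 90 h incubation.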

Read-out in experiment [4]: Interleukin 17A (IL17A), IL17A (gene 3605)
The experiment in a line: BSK_BT_xIL17A: BioMAP Diversity Plus: BT Assay for Interleukin 17A (IL17A) Biomarker Activity (AID 2284229). As to conditions: primary human B cells with PBMC. The gist of the method:
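Co-culture of human B cells and PBMC, dosed for 24 h in 96-well format. Secreted IL-17A measured with Luminex xMAP; gain-direction fitting against DMSO as baseline.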

Read-out in experiment [5]: Tumor necrosis factor (Homo sapiens) (UniProt P01375)
The experiment in a line: BSK_BT_xTNFa: BioMAP Diversity Plus: BT Assay for Tumor necrosis factor alpha (TNF-alpha) Biomarker Activity (AID 2284230). As to conditions: primary human B cells with PBMC. The essentials:
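Read-out: Luminex xMAP quantitation of secreted TNF-alpha from a B cell/PBMC co-culture 24 h after compound addition. Signal analysed relative to DMSO vehicle, positive fitting direction.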

Read-out in experiment [6]: Vascular cell adhesion molecule 1 (VCAM1), VCAM1 (gene 7412)
The experiment is described as follows: BSK_MyoF_VCAM1: BioMAP Diversity Plus: MyoF Assay for Vascular cell adhesion molecule 1 (VCAM1) Biomarker Activity (AID 2284231). Particulars: primary human lung fibroblasts. The essentials: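 Primary human lung fibroblasts (BioMAP MyoF system) dosed with chemical, VCAM-1 measured by ELISA 24 hours later. Fitted in the positive direction against DMSO; parallel SRB staining assessed cytotoxicity.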

Read-out in experiment [7]: Collagen III, COL3A1 (gene 1281)
The experiment is described as follows: BSK_MyoF_CollagenIII: BioMAP Diversity Plus: MyoF Assay for Collagen III Biomarker Activity (AID 2284239). As to conditions: primary human lung fibroblasts. The essentials:
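Primary human lung fibroblasts (BioMAP MyoF system) exposed 24 h. Collagen III measured by ELISA; positive-direction fit relative to DMSO.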

Read-out in experiment [8]: Interleukin 17F (IL17F), IL17F (gene 112744)
The experiment is described as follows: BSK_BT_xIL17F: BioMAP Diversity Plus: BT Assay for Interleukin 17F (IL17F) Biomarker Activity (AID 2284243). As to conditions: primary human B cells with PBMC. The gist of the method:
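Human PBMC co-cultured with B cells, compound exposure 24 h; secreted IL-17F quantified by Luminex xMAP, referenced to DMSO control. PBMC viability measured in parallel by Alamar Blue reduction.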

Read-out in experiment [9]: Actin alpha 1 (ACTA1), ACTA1 (gene 58)
The experiment in a line: BSK_MyoF_ACTA1: BioMAP Diversity Plus: MyoF Assay for Actin alpha 1 (ACTA1) Biomarker Activity (AID 2284244). As to conditions: primary human lung fibroblasts. The gist of the method:
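Human lung fibroblast (MyoF system) cultures dosed with test chemical; alpha-SMA measured by ELISA 24 h after dosing, normalized to DMSO control. Cytotoxicity tracked in parallel cultures by SRB total-protein staining.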

Read-out in experiment [10]: Interleukin 2 (IL2), IL2 (gene 3558)
The experiment is described as follows: BSK_BT_xIL2: BioMAP Diversity Plus: BT Assay for Interleukin 2 (IL2) Biomarker Activity (AID 2284245). As to conditions: primary human B cells with PBMC. The gist of the method:
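Human B cell plus PBMC co-culture, 24 h after chemical dosing; secreted IL-2 quantified by Luminex xMAP multiplex, fitted for signal gain against DMSO baseline.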

Read-out in experiment [11]: Basic fibroblast growth factor (bFGF), FGF2 (gene 2247)
The experiment is described as follows: BSK_MyoF_bFGF: BioMAP Diversity Plus: MyoF Assay for Basic fibroblast growth factor (bFGF) Biomarker Activity (AID 2284246). Particulars: primary human lung fibroblasts. The gist of the method:
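Human lung fibroblast cultures were dosed and measured 24 h later in 96-well format. bFGF biomarker levels quantified by ELISA, with activity fitted in the positive direction against DMSO.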

Read-out in experiment [12]: Collagen IV, COL4A1 (gene 1282)
The experiment is described as follows: BSK_MyoF_CollagenIV: BioMAP Diversity Plus: MyoF Assay for Collagen IV Biomarker Activity (AID 2284247). As to conditions: primary human lung fibroblasts. The gist of the method: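 Primary human lung fibroblasts (MyoF system) dosed 24 h; Collagen IV measured by ELISA. Activity fitted in positive direction against DMSO; cytotoxicity tracked by SRB total-protein staining in parallel cultures.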

Read-out in experiment [13]: Plasminogen activator inhibitor-1 (PAI1), SERPINE1 (gene 5054)
The experiment is described as follows: BSK_MyoF_PAI1: BioMAP Diversity Plus: MyoF Assay for Plasminogen activator inhibitor-1 (PAI1) Biomarker Activity (AID 2284256).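 Note: PAI-1 read 24 h after compound addition.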 As to conditions: primary human lung fibroblasts. The essentials:
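Primary human lung fibroblasts treated with chemical for 24 h; PAI-1 levels quantified by ELISA relative to DMSO. Cytotoxicity was assessed in parallel cultures by SRB total-protein staining (0.1% SRB after 10% TCA fixation, 560 nm).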

Read-out in experiment [14]: Interleukin-8 (IL8), CXCL8 (gene 3576)
The experiment is described as follows: BSK_MyoF_IL8: BioMAP Diversity Plus: MyoF Assay for Interleukin-8 (IL8) Biomarker Activity (AID 2284261). Particulars: primary human lung fibroblasts. The essentials:
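Human lung fibroblast (MyoF system) cultures dosed for 24 h, then IL-8 measured by ELISA. Response taken relative to DMSO; parallel SRB total-protein staining for cytotoxicity.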

Read-out in a further experiment: Decorin, DCN (gene 1634)
The experiment is described as follows: BSK_MyoF_Decorin: BioMAP Diversity Plus: MyoF Assay for Decorin Biomarker Activity (AID 2284265). Particulars: primary human lung fibroblasts. The gist of the method: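 Human lung fibroblast cultures were dosed for 24 h, and decorin was then measured by ELISA. Parallel cultures were stained with sulforhodamine B for total protein as a cytotoxicity check. Gain of signal was fitted relative to DMSO.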

A short description of experiment [15]: BSK_MyoF_SRB: Viability Assessment in the BioMAP Diversity Plus: MyoF Assay (AID 2284267).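 Note: total protein by SRB absorbance in parallel cultures as cytotoxicity measure.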 Particulars: primary human lung fibroblasts. The essentials:
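Human lung fibroblasts, 24 h after chemical dosing; total protein measured by 0.1% sulforhodamine B staining after 10% TCA fixation, read at 560 nm, fitted relative to DMSO baseline.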

Read-out in experiment [16]: Matrix Metallopeptidase 1 (MMP1), MMP1 (gene 4312)
The experiment in a line: BSK_MyoF_MMP1: BioMAP Diversity Plus: MyoF Assay for Matrix Metallopeptidase 1 (MMP1) Biomarker Activity (AID 2284268). As to conditions: primary human lung fibroblasts. The gist of the method: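 Human lung fibroblast primary cells; MMP1 measured by ELISA 24 h after dosing, fitted in the positive direction relative to DMSO. Parallel SRB staining (0.1%, after 10% TCA fixation, 560 nm) assesses overt cytotoxicity.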

Read-out in experiment [17]: TIMP metallopeptidase inhibitor 1 (TIMP1), TIMP1 (gene 7076)
The experiment is described as follows: BSK_MyoF_TIMP1: BioMAP Diversity Plus: MyoF Assay for TIMP metallopeptidase inhibitor 1 (TIMP1) Biomarker Activity (AID 2284269). As to conditions: primary human lung fibroblasts. The gist of the method: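 ELISA read-out of TIMP-1 from primary human lung fibroblast cultures 24 h after compound dosing; gain of signal relative to DMSO vehicle baseline defines activity.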

The target of experiment [18] is Retinoic acid receptor alpha (Homo sapiens) (UniProt P10276). The experiment is described as follows: ATG_RARa_TRANS: Attagene TRANS-FACTORIAL HepG2 Assay for human Retinoic Acid Receptor alpha (RARa) (AID 2283005; active = hit-call score of the fitted dose curve at least 0.9, where 1 is the maximum). The essentials: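 HepG2 cells transiently transfected with multiple reporter units expressing chimeric RARα-GAL4 fusion, with GAL4-UAS-driven reporters. After 24 h compound exposure, reporter mRNA induction quantified by RT-PCR and capillary electrophoresis with fluorescent labeling; gain-of-signal fitted relative to DMSO control.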
Chain of Retinoic acid receptor alpha (Homo sapiens) (P10276 whole entry, looked up, the tested form may be a part): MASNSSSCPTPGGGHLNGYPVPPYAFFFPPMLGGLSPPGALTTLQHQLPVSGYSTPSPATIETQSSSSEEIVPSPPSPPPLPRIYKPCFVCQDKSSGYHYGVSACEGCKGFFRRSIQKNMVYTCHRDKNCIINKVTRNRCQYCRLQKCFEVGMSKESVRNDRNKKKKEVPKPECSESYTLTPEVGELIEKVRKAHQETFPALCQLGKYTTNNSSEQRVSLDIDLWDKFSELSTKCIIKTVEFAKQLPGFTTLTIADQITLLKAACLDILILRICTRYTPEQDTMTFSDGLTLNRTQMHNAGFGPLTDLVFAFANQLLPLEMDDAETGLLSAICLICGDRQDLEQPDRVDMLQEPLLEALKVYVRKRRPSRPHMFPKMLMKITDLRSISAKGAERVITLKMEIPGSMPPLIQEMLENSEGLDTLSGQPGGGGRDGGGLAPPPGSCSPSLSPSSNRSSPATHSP

Experiment [19] can be described thus: CCTE_Deisenroth_AIME_384WELL_CTox_Inactive: Cytotoxicity Assessment (CTOX) in CCTE's 384-well Estrogen Receptor Transactivation Assay without AIME metabolic competence (metabolism negative), Deisenroth Lab (AID 2284039; active = hit-call score of the fitted dose curve at least 0.9, where 1 is the maximum;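 note: cell viability via live-cell protease substrate cleaved to fluorescent probe; cells exposed 24 h to medium preincubated 2 h with alginate-water beads without S9; loss of fluorescence signal means loss of viability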). The essentials:
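Fluorescent protease-substrate viability readout after 24 h exposure of VM7Luc4E2 cells to conditioned medium. Chemicals (0.002–200 uM) first sat 2 h over alginate-water beads, no S9. Data fitted bidirectionally, loss of signal meaning viability loss.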

Structures are written as SMILES. Results filed as inconclusive are left out. Activity calls are given as the source filed them. Rule for the calls, unless noted: active = hit-call score of the fitted dose curve at least 0.9, where 1 is the maximum; inactive = score below 0.9.

The values below come from PubChem BioAssay (EPA / NIEHS).

One may read the AC50 as the concentration giving half of the maximal activity seen.

Chain of Tumor necrosis factor (Homo sapiens) (P01375 whole entry, looked up): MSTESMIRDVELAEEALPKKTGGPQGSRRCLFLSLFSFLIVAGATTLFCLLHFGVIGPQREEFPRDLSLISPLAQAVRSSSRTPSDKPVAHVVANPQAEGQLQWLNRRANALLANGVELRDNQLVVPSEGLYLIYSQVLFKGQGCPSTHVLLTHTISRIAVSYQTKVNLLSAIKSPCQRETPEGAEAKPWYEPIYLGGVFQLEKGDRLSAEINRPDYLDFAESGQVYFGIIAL
Chain of human Phosphodiesterase 10 (PDE10), PDE10A (gene 10846) (Q9Y233 whole entry, looked up): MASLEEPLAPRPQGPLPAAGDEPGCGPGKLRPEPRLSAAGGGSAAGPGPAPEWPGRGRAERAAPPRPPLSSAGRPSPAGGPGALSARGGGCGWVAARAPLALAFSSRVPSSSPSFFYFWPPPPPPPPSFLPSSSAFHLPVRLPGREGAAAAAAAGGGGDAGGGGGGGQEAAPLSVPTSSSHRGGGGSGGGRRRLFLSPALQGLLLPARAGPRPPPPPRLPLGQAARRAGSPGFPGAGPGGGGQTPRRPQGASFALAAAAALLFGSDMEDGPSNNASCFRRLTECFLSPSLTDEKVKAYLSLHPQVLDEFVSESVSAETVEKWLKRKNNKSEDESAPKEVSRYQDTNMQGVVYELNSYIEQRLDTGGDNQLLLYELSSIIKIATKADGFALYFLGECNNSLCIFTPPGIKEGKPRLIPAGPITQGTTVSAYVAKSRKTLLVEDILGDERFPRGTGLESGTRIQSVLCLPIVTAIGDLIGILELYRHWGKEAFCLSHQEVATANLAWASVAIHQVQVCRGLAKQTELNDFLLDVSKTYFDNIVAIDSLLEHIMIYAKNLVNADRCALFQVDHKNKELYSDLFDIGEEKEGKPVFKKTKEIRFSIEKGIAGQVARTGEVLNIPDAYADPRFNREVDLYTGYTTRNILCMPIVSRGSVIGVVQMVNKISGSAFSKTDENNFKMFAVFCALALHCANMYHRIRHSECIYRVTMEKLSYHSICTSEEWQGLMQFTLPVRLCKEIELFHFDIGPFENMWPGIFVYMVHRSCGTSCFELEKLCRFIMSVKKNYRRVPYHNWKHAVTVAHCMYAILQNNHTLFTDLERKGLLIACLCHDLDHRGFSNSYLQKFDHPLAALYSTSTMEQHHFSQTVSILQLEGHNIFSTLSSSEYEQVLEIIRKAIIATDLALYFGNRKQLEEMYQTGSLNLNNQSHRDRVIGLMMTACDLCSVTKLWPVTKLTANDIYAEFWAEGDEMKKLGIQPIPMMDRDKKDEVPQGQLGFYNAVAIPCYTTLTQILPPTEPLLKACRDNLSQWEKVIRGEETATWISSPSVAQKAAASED

Turning to `COC(=O)/C=C\C(=O)OC`, the compound was classed as inactive in experiment [1], in [2], in [4], in experiment [5], in [6] and in experiment [7]. In addition, the outcome in experiment [9] was “inactive”; in [11], “inactive”; in experiment [12], “inactive”; in experiment [13], “inactive”; in [14], “inactive”; with Decorin, DCN (gene 1634), “inactive”. Further, the outcome in experiment [15], in [16] and in [17] was inactive. For the same compound, the values for the AC50 in experiment [3], in experiment [8] and in experiment [10] were 14.5 µM (active), 20 µM (active) and 12.8 µM (active), respectively.
Consider `CCOC(=O)CC(=O)OCC`, for which the compound was called inactive in experiment [18].
For the compound `CC(=O)OC(C)(C)Cc1ccccc1`, in [19], the outcome was inactive.
For `CO[Si](CCCNCCN)(OC)OC`, in [18], the compound was called inactive.
As to `CCC(C)=NO`, the outcome in experiment [19] was inactive.
Take `Oc1cccc2ccccc12`: the call in [19], in experiment [4], in [5], in [6], in experiment [8] and in experiment [9] was inactive. In addition, the outcome in experiment [10] is “inactive”; in experiment [11], “inactive”; in experiment [12], “inactive”; in experiment [13], “inactive”; with Decorin, DCN (gene 1634) it was “inactive”; in experiment [15], “inactive”. Further, the outcome in [17] was inactive. Besides, the AC50 is 2.2 µM (active) in [2]; 0.0576 µM (active) in experiment [3]; 5.51 µM (active) in experiment [7]; 6.06 µM (active) in [14]; 12.1 µM (active) in [16].
As for `CC[N+](CC)(CC(=O)Nc1c(C)cccc1C)Cc1ccccc1` (tested in a mixture with another compound), the call in experiment [19] was inactive.
`Sc1nc2ccccc2s1`: the result in experiment [2], in experiment [3], in [4], in [5], in [6] and in experiment [7] was inactive. Moreover, the outcome in experiment [8], in experiment [9], in [10], in [11], in experiment [12] and in experiment [13] was inactive. For the same compound, the outcome in experiment [14] was “inactive”; in the experiment with Decorin, DCN (gene 1634), “inactive”; in experiment [15], “inactive”; in experiment [16], “inactive”; in [17] it was “inactive”.
Consider `COC(=O)[C@]1(C)CCC[C@@]2(C)[C@H]1CC=C1C=C(C(C)C)CC[C@@H]12`, for which the compound was called inactive in [19].
